SMILES strings stand for the structures. Calls of active or inactive are those of the source. Cut-off read from the data, not from the text of the source: active = activation above about 85%; inactive = the rest.

The assay deals with Peroxisome proliferator-activated receptor gamma (Homo sapiens) (UniProt P37231). Nature of the assay: partial agonism at human PPARgamma receptor – cell-based, luciferase reporter, luminescence, primary screen (AID 504452).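 Note: Cos-1 cells carrying PPARgamma and a response element luciferase reporter.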 Conditions: cell-based PPARg luciferase reporter, at 5 µM, stronger effect = higher value; activation (% of full agonist control): measured here: relative to full agonist control. (In general: A reporter such as luciferase makes a cellular process visible.)
Sequence of Peroxisome proliferator-activated receptor gamma (Homo sapiens) (P37231 whole entry, looked up): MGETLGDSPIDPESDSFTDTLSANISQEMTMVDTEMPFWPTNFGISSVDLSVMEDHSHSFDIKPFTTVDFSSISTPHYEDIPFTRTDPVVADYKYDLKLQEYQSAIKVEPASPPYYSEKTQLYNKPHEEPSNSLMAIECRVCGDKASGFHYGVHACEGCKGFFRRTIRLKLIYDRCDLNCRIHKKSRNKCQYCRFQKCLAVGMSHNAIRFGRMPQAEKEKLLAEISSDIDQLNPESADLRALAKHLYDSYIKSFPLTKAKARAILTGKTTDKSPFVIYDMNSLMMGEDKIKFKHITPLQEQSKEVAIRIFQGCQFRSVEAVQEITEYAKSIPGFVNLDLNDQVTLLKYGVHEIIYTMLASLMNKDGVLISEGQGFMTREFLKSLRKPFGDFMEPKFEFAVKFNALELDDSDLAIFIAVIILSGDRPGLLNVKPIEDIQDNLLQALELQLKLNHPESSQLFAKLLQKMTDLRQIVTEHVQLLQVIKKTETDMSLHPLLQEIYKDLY

With `O=C(CCn1c(=O)c2sccc2n(CC(=O)OCc2ccccc2)c1=O)NCc1ccccc1`, the activation (% of full agonist control) was determined as 31.1% and the activation (% of partial agonist control) was 68.8% (inactive).
The corresponding values for `N#Cc1ccc(C(=O)Nc2cc(-c3ccc(F)cc3)nn2-c2ccccc2)cc1` are 27.4% and 60.6% (inactive).
In the case of `O=C(NC(Cc1c[nH]c2ccccc12)C(=O)O)/C(=C/c1ccc(F)cc1)NC(=O)c1ccccc1` (stereo not drawn), the activation (% of full agonist control) stood at 32.2% and the activation (% of partial agonist control) was 71.2% (inactive).
The corresponding values for `CCOc1cccc(C2C(C(=O)c3ccco3)=C(O)C(=O)N2c2nnc(C)s2)c1` (stereo not drawn) are 31.8% and 70.4% (inactive).
For `Cc1nc2c(sc(=S)n2Cc2ccco2)c(=O)n1CC(=O)Nc1cc(F)ccc1F`, the activation (% of full agonist control) turned out to be 32.4% and the activation (% of partial agonist control) is 71.8% (inactive).
`O=S(=O)(NCC(c1ccc2c(c1)OCO2)N1CCOCC1)c1ccc(F)cc1` (stereo not drawn): the activation (% of full agonist control) was 35.4% and the activation (% of partial agonist control) is 78.4% (inactive).
The corresponding values for `COC(=O)C1=CN(Cc2ccccc2)C=C(C(=O)OC)C1c1ccc(OC)c(OC)c1` are 25.9% and 57.3% (inactive).
As for `Cc1cc(C(=O)CN2C(=O)C(=O)N(Cc3ccccc3)C2=O)c(C)n1-c1ccc2c(c1)OCCO2`, the activation (% of full agonist control) was determined as 40.4% and the activation (% of partial agonist control) is 89.5% (active).
In the case of `COc1ccc(CCn2c(C)cc(C(=O)CN3C(=O)C(=O)N(C4CCCC4)C3=O)c2C)cc1OC`, the activation (% of full agonist control) is 27.1% and the activation (% of partial agonist control) is 60% (inactive).
The matching figures for `O=S(=O)(NCC(c1ccco1)N1CCc2ccccc2C1)c1ccc(F)cc1` (stereo not drawn): 29.9% and 66.1% (inactive).
`O=C(O)CC1=C(Nc2ccccc2)C(=O)N(c2ccccc2)C1c1ccc(F)cc1` (stereo not drawn): the activation (% of full agonist control) is 31% and the activation (% of partial agonist control) was 68.7% (inactive).
On to `Cc1cccc(Cn2cc3c(=O)n(Cc4cccc(F)c4)nc-3c3ccccc32)c1`, for which the activation (% of full agonist control) stood at 38% and the activation (% of partial agonist control) is 84.2% (inactive).
Regarding `C[C@H](NC(=O)c1nc[nH]c1C(=O)N1CCc2ccccc2C1)C(=O)OCc1ccccc1`, the activation (% of full agonist control) was 29.5% and the activation (% of partial agonist control) is 65.3% (inactive).
In the case of `CCOC(=O)c1c(C)[nH]c(C(=O)Cn2c(=O)c3c(ncn3CC)n(Cc3ccccc3)c2=O)c1C`, the activation (% of full agonist control) was found to be 29.8% and the activation (% of partial agonist control) was 66% (inactive).
The corresponding values for `CCC(=O)c1ccc(OCC(=O)OC(C)C(=O)Nc2c(C)n(C)n(-c3ccccc3)c2=O)cc1` (stereo not drawn) are 40.4% and 89.5% (active).
As to `CC(Oc1cccc(Cl)c1)C(=O)Nc1ccc(N2CCOCC2)cc1N1CCOCC1` (stereo not drawn), the activation (% of full agonist control) came to 33.2% and the activation (% of partial agonist control) was 73.5% (inactive).
For the compound `COc1ccc(N2CCN(C(=O)CNC(=O)Cn3c(C)cc4ccccc4c3=O)CC2)cc1`, the activation (% of full agonist control) was 33.3% and the activation (% of partial agonist control) is 73.7% (inactive).
For the compound `COc1ccccc1N1C(=O)C2C(c3ccc(F)cc3)NN(C(=O)c3ccc(C)cc3)C2C1=O` (stereo not drawn), the activation (% of full agonist control) amounted to 30.1% and the activation (% of partial agonist control) is 66.5% (inactive).
Consider `Cc1[nH][nH]c(=O)c1C(c1c(C)[nH][nH]c1=O)c1cn(Cc2cccc3ccccc23)c2ccccc12`, for which the activation (% of full agonist control) is 37.6% and the activation (% of partial agonist control) was 83.3% (inactive).
As to `CC(=O)N/C(=C\c1ccc2c(c1)OCO2)C(=O)NC(C(=O)O)c1ccccc1` (stereo not drawn), the activation (% of full agonist control) was 27.7% and the activation (% of partial agonist control) is 61.4% (inactive).
For `Cc1[nH][nH]c(=O)c1C(c1c(C)[nH][nH]c1=O)c1cn(Cc2ccc(Cl)c(Cl)c2)c2ccccc12`, the activation (% of full agonist control) worked out at 35.5% and the activation (% of partial agonist control) is 78.5% (inactive).
Consider `O=C(NC(Cc1ccccc1)C(=O)N1CCN(c2ccccc2O)CC1)c1ccccc1` (stereo not drawn), for which the activation (% of full agonist control) is 40.7% and the activation (% of partial agonist control) is 90.2% (active).
As for `CCOC(=O)N1CCN(C(=O)c2ccc(S(=O)(=O)c3ccc(C)cc3)c(NC(C)=O)c2)CC1`, the activation (% of full agonist control) amounted to 37.2% and the activation (% of partial agonist control) is 82.4% (inactive).
On to `COc1ccc(CNC(=O)Cn2c(=O)n(CCC(=O)N3CCCCC3)c(=O)c3sccc32)cc1`, for which the activation (% of full agonist control) was 46.4% and the activation (% of partial agonist control) is 103% (active).
Regarding `OCCC1CN(Cc2cccn2-c2cccnc2)CCN1Cc1ccc(F)cc1` (stereo not drawn), the activation (% of full agonist control) turned out to be 29.8% and the activation (% of partial agonist control) was 66% (inactive).
`Cc1ccc(C(=O)N2NC(c3ccccc3F)C3C(=O)N(c4cccc(C)c4)C(=O)C32)cc1` (stereo not drawn): the activation (% of full agonist control) came to 33.4% and the activation (% of partial agonist control) was 73.8% (inactive).
On to `COc1ccc(C2C(C(=O)N3CCC(C(N)=O)CC3)CC(=O)N2c2ccc(OC)cc2)cc1` (stereo not drawn), for which the activation (% of full agonist control) was determined as 25.5% and the activation (% of partial agonist control) is 56.5% (inactive).
As for `O=C(CN1C(=O)/C(=C/c2ccccc2F)Sc2ccccc21)NCC1CCCO1` (stereo not drawn), the activation (% of full agonist control) was 35% and the activation (% of partial agonist control) was 77.5% (inactive).
Regarding `Cc1ccc(C)c(S(=O)(=O)NCC(c2ccco2)N2CCc3ccccc3C2)c1` (stereo not drawn), the activation (% of full agonist control) was found to be 29% and the activation (% of partial agonist control) was 64.3% (inactive).
The corresponding values for `Cc1nn(Cc2cccc(C(=O)Nc3ccn(Cc4ccccc4F)n3)c2)c(C)c1[N+](=O)[O-]` are 32.8% and 72.6% (inactive).
`C=CCSc1nnc(N2C(=O)C(O)=C(C(=O)c3ccco3)C2c2ccc(F)cc2)s1` (stereo not drawn): the activation (% of full agonist control) was 30.5% and the activation (% of partial agonist control) was 67.6% (inactive).
As to `O=C(COc1ccc([N+](=O)[O-])cc1)Nc1cccc(C(=O)Nc2ccccc2C(=O)O)c1`, the activation (% of full agonist control) was 27.7% and the activation (% of partial agonist control) was 61.3% (inactive).
With `CN(C(=O)CS(=O)(=O)c1cn(CC(=O)N2CCCC2)c2ccccc12)c1ccccc1`, the activation (% of full agonist control) turned out to be 24.5% and the activation (% of partial agonist control) was 54.2% (inactive).
Consider `COc1ccc(O)c(C(=O)c2cc(C#N)c(=O)n(CC3CCCO3)c2)c1` (stereo not drawn), for which the activation (% of full agonist control) worked out at 38.1% and the activation (% of partial agonist control) is 84.3% (inactive).

For the origin of these results see PubChem BioAssay AID504452 (The Scripps Research Institute Molecular Screening Center, 2011).
